HPGD inh: HPGD (human) dehydrogenase inhibition. P15428. purified HPGD, NADH fluorescence kinetic, PGE2 substrate. Potency, µM, for the others: at the highest dose activity change, negative = inhibition, usual class: inhibitors. 150,000 compounds, 4.3% hits; note: potency is the fitted concentration of half-maximal effect
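20 nM HPGD preincubated 15 min at room temperature with compound in 50 mM Tris-HCl pH 8, 0.01% Tween 20. Started with 1 mM NAD+ and 30 uM prostaglandin E2; NADH fluorescence (360/450 nm) read 5 times over 30-s intervals, last minus first.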
Luc counter: blocks Kinase-Glo luciferase, a counter-screen artifact. Q27757. Kinase-Glo luciferase, ATP luminescence, 8 min. Potency, µM (doses to about 38.3 µM), for inactives: at the highest dose activity change, negative = inhibition, actives largely listed as inhibitors. 200,000 compounds, 0.28% hits. AID 1379; active = well fitted inhibition curve with a large enough effect; inconclusive = small, poorly fitted or top-dose-only effect; note: potency is the fitted concentration of half-maximal effect; nearly all actives have a fitted effect of over 60% in size
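Substrate mix (final 50 mM imidazole pH 7.2, 50 mM KCl, 7 mM MgCl2, 10 uM ATP, 0.01% Tween 20, 0.05% BSA) plus pin-tool compound, then Kinase-Glo detection mix; 8 min ambient, luminescence read.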
LMNA splice mod: changes lamin A minigene splicing in HeLa cells; 200,000 compounds, 0.01% hits; HeLa LMNA splicing GFP/RFP minigene ratio, 48 h; Potency, µM (doses to about 46.1 µM), for the others: at the highest dose ratio change, negative = inhibition, actives largely listed as inhibitors; active = well fitted inhibition curve with a large enough effect in the signal ratio, with a control signal flat, not every such curve was filed as active; inconclusive = small, poorly fitted or top-dose-only effect, or effect the other way, or a change in a side signal; the % refers to the signal ratio; note: potency is the fitted concentration of half-maximal effect
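S3 HeLa stable clones carrying a lamin A-EGFP splicing minigene plus DsRed2 were seeded at 600 cells/well in Opti-MEM with 2% FBS, pin-dosed and incubated 48 h at 37°C. Acumen cytometry (488 nm) gave the GFP/RFP total-intensity ratio.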
PNC assembly inh: blocks assembly of the perinucleolar compartment; activity change (PNC), negative = inhibition, % at 10 µM; PC3M PTB-GFP, PNC prevalence imaging, 16 h; hits give low values; AID 2417; 140,000 compounds, 3.1% hits;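 active = readout at or below -70, meaning at least 70% loss of cells showing the perinucleolar compartment, a nuclear body marking cancer cells; inconclusive = readout between -30 and a set limit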;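 note: plate controls were DMSO wells for no effect and camptothecin positive control wells for full effect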
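PC3M cells stably expressing PTB-GFP, 750–1000 cells/well, treated 16 h at 37 °C with compound (23 nl of library stock), in duplicate. After paraformaldehyde fixation and Hoechst stain, imaged at 20x; PNC prevalence scored by image analysis.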
IMPase cell inh: membrane-permeable compound that blocks inositol monophosphatase | CHO-M1 cells, IP1 accumulation, HTRF TR-FRET ratio | P97697 | 120,000 tested, under 10 active | inhibition (IP1 accumulation), % at 46.1 µM; active = well fitted curve in the direction sought with a large enough effect in the signal ratio, not every such curve was filed as active; inconclusive = small, poorly fitted or top-dose-only effect, or a change in a side signal; inactive = no such curve, though single readings can be large or run the other way; the % refers to the signal ratio;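 note: cells stimulated with carbachol in lithium chloride buffer; plate controls were DMSO basal wells for no effect and reference inhibitor wells for full effect; higher means more IMPase inhibition seen as more IP1 and lower FRET ratio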
Target sequence (P97697 whole entry, looked up): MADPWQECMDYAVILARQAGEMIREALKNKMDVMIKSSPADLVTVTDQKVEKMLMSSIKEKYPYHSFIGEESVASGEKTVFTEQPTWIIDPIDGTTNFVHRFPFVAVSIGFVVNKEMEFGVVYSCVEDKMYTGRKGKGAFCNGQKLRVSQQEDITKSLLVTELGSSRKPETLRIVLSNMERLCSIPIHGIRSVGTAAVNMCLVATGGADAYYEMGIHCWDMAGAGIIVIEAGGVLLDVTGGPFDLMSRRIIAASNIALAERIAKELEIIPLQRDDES
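CHO-M1 cells (CHO stably expressing M1 receptor), compound up to 46 uM final, stimulated with carbachol (50 uM as added) in buffer with 50mM LiCl, pH 7.4, 30 min at 37C. Cytosolic IP1 read by TR-FRET; AC50 from Hill fits.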
ALDH1A1 inh: blocks purified human ALDH1A1 activity; Potency, µM (highest dose often 75.3 µM), for inactives: at the top dose activity, negative = inhibition, actives largely listed as inhibitors; 220,000 compounds, 7.3% hits; Purified ALDH1A1, NADH fluorescence, propionaldehyde substrate; AID 1030;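 note: potency is the fitted concentration of half-maximal effect; plate controls were no enzyme wells and a reference inhibitor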
Target sequence (P00352 whole entry, looked up): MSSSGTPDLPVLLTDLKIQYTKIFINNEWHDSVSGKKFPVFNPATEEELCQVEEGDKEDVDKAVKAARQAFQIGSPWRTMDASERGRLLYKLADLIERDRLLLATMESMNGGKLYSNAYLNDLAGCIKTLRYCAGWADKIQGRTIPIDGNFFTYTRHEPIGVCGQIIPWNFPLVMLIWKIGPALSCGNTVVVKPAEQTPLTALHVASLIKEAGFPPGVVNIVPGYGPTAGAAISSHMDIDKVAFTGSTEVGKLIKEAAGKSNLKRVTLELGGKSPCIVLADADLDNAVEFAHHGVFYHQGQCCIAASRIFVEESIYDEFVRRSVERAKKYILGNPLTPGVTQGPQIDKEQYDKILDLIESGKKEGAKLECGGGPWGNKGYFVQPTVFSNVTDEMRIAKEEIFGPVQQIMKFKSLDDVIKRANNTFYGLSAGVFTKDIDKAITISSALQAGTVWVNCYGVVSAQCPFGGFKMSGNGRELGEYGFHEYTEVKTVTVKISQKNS
Active calls of the source: *; ? = inconclusive; · = no result shown; [ ] = another dose, or the depositor's remark. The list is not random: actives were taken first. Their share in the collection is about 10%. Unless noted, calls come from the whole dose curve; as a rule, active = well fitted inhibition curve with a large enough effect (not every such curve was filed as active); inconclusive = small, poorly fitted or top-dose-only effect, or another doubt; inactive = no such curve, though single readings can be large or run the other way. Unless noted, % is set by controls: 0 for no effect and ±100 for the full control effect.

SMILES	HPGD inh	Luc counter	LMNA splice mod	PNC assembly inh	IMPase cell inh	ALDH1A1 inh
Cc1nn2c(=O)cc(COC(=O)c3ccccc3NC(=O)C(C)Oc3ccccc3)nc2s1 (centres undefined)	·	·	-4.2%[46 µM]	·	·	·
O=C(Cc1cccs1)Nc1nc2c(s1)CCCC2	-13.2%	-3.8%	?	-113.2*	0.0	?
O=C(CSCc1ccccc1Cl)N1CCN(c2ccc(F)cc2)CC1	·	·	-8.5%[46 µM]	·	·	·
COc1ccc(C(=O)NCc2ccccc2OC)cc1	-16.4%	-1.6%	-12.2%	184.1	-5.2	-0.6%
NC(=O)c1c(NC(=O)CSc2nnc(-c3ccccc3)n2CC2CCCO2)sc2c1CCC2 (centres undefined)	?	1.7%	-5.7%	-2.7	6.2	28.2µM*
Cc1c(NC(=O)/C(C#N)=C/c2ccc(-c3cccc(Cl)c3)o2)c(=O)n(-c2ccccc2)n1C	17.8µM*	0.8%	-16.8%	-26.2	0.8	4.2%
CC(Sc1nc(-c2ccccc2)c(C#N)c(=O)[nH]1)C(=O)Nc1ccc(F)cc1 (centres undefined)	·	·	0.7%[46 µM]	·	·	·
Nc1nnc(SCC(=O)NC2CCCCC2)s1	-2.5%	2.7%	-13.6%	24.4	6.1	-1.9%
O=C1OCCC1Sc1nnc(-c2ccccc2)o1 (centres undefined)	-7.3%	-5.2%	12.2%	-14.7	-2.5	7.1%
O=C(Nc1cccc(-n2cnnn2)c1)c1ccco1	-23.8%	0.7%	4.7%	8.4	-1.1	39.8µM*
CCO[C@H](c1cc(OC)cc([N+](=O)[O-])c1OC)[C@H](C)/C=C\CC(=O)OC	·	·	·	·	·	2.4%[13.5 µM]
CCc1nnc(NC(=O)CSc2nnc(-c3ccco3)n2C)s1	-3.1%	-1.5%	1.9%	14.1	5.5	2.9%
COc1ccc(OCc2nn3c(-c4cccc(OC)c4)nnc3s2)cc1	?	-2.3%	5.0%	-9.4	-10.7	4.8%
COc1ccc(-n2nnnc2SCC(=O)Nc2ccc3c(c2)OCCO3)c(OC)c1	-10.4%	-2.2%	?	16.1	0.4	7.08µM*
Cc1ccc2c(c1)cc(C(=O)NCc1ccccc1C)n2C	·	·	-22.2%[46 µM]	·	·	·
Cc1ccc(N=Cc2cc(C)n(C3CCCC3)c2C)cc1	-18.6%	0.6%	6.9%	53.0	4.7	8.91µM*
N#Cc1ccccc1OCC(O)CNCCNC(=O)Nc1ccccc1 (centres undefined)	·	·	·	·	·	12.9%
CCOC(=O)C1(O)Oc2cc(OC)cc(OC)c2C(=O)C1c1ccccc1 (centres undefined)	-18.0%	-2.9%	-12.5%	·	·	?
O=C(NC(=S)Nc1cccc(Cl)c1N1CCCCC1)c1cccs1	-4.5%	2.5%	15.6%	-108.4*	4.4	-3.2%
O=C(c1ccco1)n1nc(NCc2ccccc2)nc1NCc1ccccc1	1.2%	0.5%	-3.5%	-0.7	-5.6	9.6%
Cc1cc(C)cc(Oc2nc(-c3ccccc3)cc(C)c2S(C)(=O)=O)c1	?	-3.8%	?	-112.1*	-1.2	14.1µM*
CC1(C)CC(=O)c2c(oc3c(Cl)cc(NS(=O)(=O)c4ccc(Cl)cc4)cc23)C1	·	·	·	·	-1.5	·
COc1cc(SC)ccc1C(=O)NCCCOC(C)C	-12.8%	0.5%	-7.3%	-2.4	?	3.9%
CCOC(=O)c1c(-c2cccs2)csc1NC(=O)c1ccco1	?	1.5%	-3.8%	-100.0*	-5.5	7.1%
Cc1ccc(-c2nn(C)c(=O)c3ccccc23)cc1CNC(=O)c1ccco1	3.55µM*	0.0%	-0.8%	-26.4	4.8	1.6%
SMILES	HPGD inh	Luc counter	LMNA splice mod	PNC assembly inh	IMPase cell inh	ALDH1A1 inh
O=C(O)c1cccc(Cn2c(Cl)c(/C=N/NC(=O)c3cc4ccccc4cc3O)sc2=O)c1	·	·	·	·	·	10µM*
CC1CCCCN1C(=O)Cn1cc(C=O)c2ccccc21 (centres undefined)	-3.9%	-3.2%	2.7%	-15.9	·	4.3%
O=C(CN1C(=O)C2C3C=CC(C3)C2C1=O)Nc1ccc(C(=O)O)cc1 (centres undefined)	-10.9%	1.0%	6.2%	72.4	3.7	7.5%
COC(=O)c1ccc(NC(=O)C2CCCN2S(=O)(=O)c2ccc(C)cc2)cc1 (centres undefined)	-3.4%	0.2%	-3.8%	-119.3*	-2.4	11.0%
CCCCCC(=O)/C=C/[C@H]1[C@H](O)CC(=O)[C@@H]1C/C=C\CCCC(=O)O	-8.7%	1.2%	·	·	·	-0.8%
Cc1ccc2c(c1)c1cccc3c1n2CCN3CCC(N)=O	?	1.1%	12.2%	-106.7*	4.5	?
O=C(Nc1ccccc1-c1ccccc1)c1cccc([N+](=O)[O-])c1	-5.0%	0.3%	25.8%	91.3	3.7	7.94µM*
COc1ccc(NC(=O)C(NCC(C)C)c2ccccc2)cc1Cl (centres undefined)	·	-1.8%	·	·	·	1.41µM*
CCCCC/C=C\C/C=C\C/C=C\C/C=C\CCCCCC(=O)NC(C)C(=O)O (centres undefined)	-6.2%	-0.9%	·	·	·	2.8%
CC(=O)c1c(C)[nH]c(C2=NNC(=NCc3ccccc3)SC2)c1C	·	1.7%	11.6%[46 µM]	·	·	28.2µM*
O=C1CCCC2=C1C1(CCCC1)N=C(Nc1nc3ccccc3s1)N2	?	-0.3%	2.1%	-116.6*	2.6	?
C/C(=C\C1CCCCC1)C(NC(=O)c1ccc(C(F)(F)F)cc1)c1ccc(-c2ccccc2)cc1 (centres undefined)	-13.7%	1.2%	·	·	·	-4.5%
CCN1CCCc2cc(CN(CCN3CCOCC3)C(=S)Nc3cccc(C)c3)ccc21	·	-0.8%	-13.8%[46 µM]	·	·	7.94µM*
Fc1ccc(C2=NNC(=NCc3ccccc3)SC2)cc1F	·	-0.3%	·	·	·	?
Cc1ccc2c(c1)C(=O)C(=O)N2CCCOc1ccccc1	·	0.4%	-13.5%[46 µM]	·	·	0.112µM*
O=C(NCc1ccc2c(c1)OCO2)NC1CCCCC1	·	-1.2%	-1.4%[46 µM]	·	·	-4.4%
Cc1nnc2c(NC3CCCC3)nc3ccccc3n12	·	0.4%	·	·	·	?
COc1ccccc1Oc1nnnn1-c1ccc(C(N)=O)cc1	-8.2%	14.8%	14.4%	-0.2	-6.5	12.6µM*
Cc1ccnc(NC(=O)c2cc3ccccc3oc2=O)c1	·	11.2µM*	-4.6%[46 µM]	·	·	-4.1%
CC(/C=N/n1c(-c2ccco2)n[nH]c1=S)=C\c1ccccc1	2.51µM*	4.1%	2.2%	?	2.8	-4.5%
CC(=O)NC(=S)NNC(=O)CCc1ccccc1	·	1.0%	·	·	·	20µM*
CC(NC(=O)c1ccc(Br)s1)C1CCCO1 (centres undefined)	31.6µM*	-5.2%	0.9%	4.9	3.3	?
COc1ccc(-c2nc3cc(NC(=O)COc4ccccc4C)ccc3o2)cc1	·	·	18.2%[46 µM]	·	·	·
Cn1ccnc1SCC(=O)Nc1sccc1C#N	-15.0%	-3.2%	2.4%	63.7	-0.6	25.1µM*
COc1ccc(OC)c(NC=C2C(=O)OC(C)(C)OC2=O)c1	-17.6%	-1.0%	-9.1%	83.1	4.8	0.178µM*
S=C(N=Nc1ccccc1)NNc1ccccc1	?	-7.0%	-6.5%	-23.9	·	11.2µM*
